Source: PubChem BioAssay (NCI)
Where “and” joins values, the source holds several entries; their conditions need not be identical. Identical values can stand only once. About 79,000 compounds went through this panel and 15% of them were active in at least one assay; those are over-represented in the sample as a whole. Values without a mark were called inactive. Calls of active or inactive are those of the source. No stated cut-off is given here; in the data, active means growth inhibition above about 70%; inactive means the rest.

What was measured:
[1] = NCI Yeast Anticancer Drug Screen. Data for the rad50 strain (AID 155);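 further: 0% = growth of vehicle-only cultures of the same strain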; details: S. cerevisiae rad50 strain growth inhibition, stronger effect = higher value
Method in brief: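 Inhibition values express reduced yeast growth in compound-treated cultures relative to vehicle-treated controls.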

[2] = NCI Yeast Anticancer Drug Screen. Data for the mec2-1 strain (AID 157); details: S. cerevisiae mec2-1 strain, stronger effect = higher value
Method in brief: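 Each compound was tested on mec2-1 yeast, a strain altered in DNA damage repair or cell cycle control. Growth inhibition is reported relative to vehicle.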

[3] = NCI Yeast Anticancer Drug Screen. Data for the sgs1 mgt1 strain (AID 161);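 further: 0% = growth of cultures given vehicle only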; details: S. cerevisiae sgs1 mgt1 strain, stronger effect = higher value
Method in brief: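 Test agents were incubated with a DNA-repair-mutant yeast strain. Growth was then read and compared against vehicle-treated controls.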

[4] = NCI Yeast Anticancer Drug Screen. Data for the cln2 rad14 strain (AID 165);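 further: 0% = growth equal to vehicle treated cultures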; details: S. cerevisiae cln2 rad14 strain, stronger effect = higher value
Method in brief: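 Test compounds were added to cln2 rad14 yeast cultures; inhibition of growth was then determined by comparison with vehicle treatment.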

[5] = NCI Yeast Anticancer Drug Screen. Data for the bub3 strain (AID 167); details: S. cerevisiae bub3 mutant strain, stronger effect = higher value
Method in brief: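 Steps: expose the mutant yeast strain to compound; grow alongside vehicle-treated cultures; measure growth; express inhibition against the vehicle cultures.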

[6] = NCI Yeast Anticancer Drug Screen. Data for the mlh1 rad18 strain (AID 175); details: S. cerevisiae mlh1 rad18 strain growth inhibition, stronger effect = higher value
Method in brief: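 Inhibition values reflect reduced growth of mutant yeast versus vehicle-treated controls following compound exposure; the mutations affect DNA damage repair.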

[7] = at 5.0 µM (retest, dose inferred, filed as 0.5)
[8] = at 50.0 µM (retest, dose inferred, filed as 5.0)

SMILES | growth inhibition ([1]; at 50.0 µM) | growth inhibition ([2]; at 50.0 µM) | growth inhibition ([3]; at 50.0 µM) | growth inhibition ([4]; at 50.0 µM) | growth inhibition ([5]; at 50.0 µM) | growth inhibition ([6]; at 50.0 µM) | growth inhibition [1, 7] [%] | growth inhibition [1, 8] | growth inhibition [2, 7] [%] | growth inhibition [2, 8] | growth inhibition [3, 7] [%] | growth inhibition [3, 8] | growth inhibition [4, 7] [%] | growth inhibition [4, 8] [%] | growth inhibition [6, 7] [%] | growth inhibition [6, 8] | growth inhibition [5, 7] [%] | growth inhibition [5, 8] [%]
Cc1ccnc(N)c1 | -10.2% and -13.3% and 9.05% | -3.4% and -17.8% and 11.4% | 2.2% and -19.4% and -6.3% | -34.4% and -28.6% and -33.6% | 0.95% and 7.15% and -8.9% | 1.35% and 16.1% and 1.85% |  |  |  |  |  |  |  |  |  |  |  | 
COc1ccccc1C(=O)c1ccc2ccccc2c1 | 47.2% | 73% (active) | 61.8% | -17.1% |  | 42.3% | -3 | 71% (active) | -10 | 85% (active) | 0 | 83% (active) | -6 | 9 | -15 | 55% |  | 
Cc1cccc(N2C(c3ccccc3)c3ccc(C)cc3NS2=O)c1 (stereo unspecified) | 98.7% (active) |  | 99.1% (active) | 98.7% (active) | 99.2% (active) | 99.2% (active) | 2 | -1% |  |  | 1 | -2% | 1 | 1 | -4 | -7% | -2 | -1
Cc1cc(C)c(O)c(C(C)(C)C)c1 | 92.3% (active) |  | 74.7% (active) | 64.6% | 66.8% | 89.7% (active) | -1 | 3% |  |  | 1 | 0% | 2 | 8 | 2 | 4% | 3 | -10
COC(=O)c1ccc(C)cc1C1CN=NC12Cc1cccc(C)c1C2=O (stereo unspecified) |  | 24.9% | 8.65% | 83.5% (active) | 41.8% | 2.55% |  |  | -1 | 10% | 16 | 22% | 5 | 10 | -1 | 6% | -2 | 23
CNC(=S)N(C)C(=S)Nn1c(=O)c(C)nn(C)c1=S | 70.8% (active) | 79.7% (active) | 87% (active) | 57.9% |  | 72.5% (active) | -24 | 59% | -23 | 96% (active) | -19 | 50% | -3 | 66 | -27 | 97% (active) |  | 
